# Measured values reported in publication PMC4336329 (PLoS ONE, 2015).
# Out of some 310,000 compounds screened, about 14,000 (4.5%) showed an effect of 50% or more. The effect is printed as a negative number. The sample as a whole holds a higher share of strong results than the screen did.
# Target: human ether-à-go-go-related gene (hERG) potassium channel (human, UniProt Q12809)
# Assay: primary screen, population patch clamp on CHO cells stably expressing hERG; higher = less effect of the substance
# 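Note: peak tail current of the secondary pulse compared with the same well before compound.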
# Sequence of human ether-à-go-go-related gene (hERG) potassium channel (Q12809 whole entry, looked up): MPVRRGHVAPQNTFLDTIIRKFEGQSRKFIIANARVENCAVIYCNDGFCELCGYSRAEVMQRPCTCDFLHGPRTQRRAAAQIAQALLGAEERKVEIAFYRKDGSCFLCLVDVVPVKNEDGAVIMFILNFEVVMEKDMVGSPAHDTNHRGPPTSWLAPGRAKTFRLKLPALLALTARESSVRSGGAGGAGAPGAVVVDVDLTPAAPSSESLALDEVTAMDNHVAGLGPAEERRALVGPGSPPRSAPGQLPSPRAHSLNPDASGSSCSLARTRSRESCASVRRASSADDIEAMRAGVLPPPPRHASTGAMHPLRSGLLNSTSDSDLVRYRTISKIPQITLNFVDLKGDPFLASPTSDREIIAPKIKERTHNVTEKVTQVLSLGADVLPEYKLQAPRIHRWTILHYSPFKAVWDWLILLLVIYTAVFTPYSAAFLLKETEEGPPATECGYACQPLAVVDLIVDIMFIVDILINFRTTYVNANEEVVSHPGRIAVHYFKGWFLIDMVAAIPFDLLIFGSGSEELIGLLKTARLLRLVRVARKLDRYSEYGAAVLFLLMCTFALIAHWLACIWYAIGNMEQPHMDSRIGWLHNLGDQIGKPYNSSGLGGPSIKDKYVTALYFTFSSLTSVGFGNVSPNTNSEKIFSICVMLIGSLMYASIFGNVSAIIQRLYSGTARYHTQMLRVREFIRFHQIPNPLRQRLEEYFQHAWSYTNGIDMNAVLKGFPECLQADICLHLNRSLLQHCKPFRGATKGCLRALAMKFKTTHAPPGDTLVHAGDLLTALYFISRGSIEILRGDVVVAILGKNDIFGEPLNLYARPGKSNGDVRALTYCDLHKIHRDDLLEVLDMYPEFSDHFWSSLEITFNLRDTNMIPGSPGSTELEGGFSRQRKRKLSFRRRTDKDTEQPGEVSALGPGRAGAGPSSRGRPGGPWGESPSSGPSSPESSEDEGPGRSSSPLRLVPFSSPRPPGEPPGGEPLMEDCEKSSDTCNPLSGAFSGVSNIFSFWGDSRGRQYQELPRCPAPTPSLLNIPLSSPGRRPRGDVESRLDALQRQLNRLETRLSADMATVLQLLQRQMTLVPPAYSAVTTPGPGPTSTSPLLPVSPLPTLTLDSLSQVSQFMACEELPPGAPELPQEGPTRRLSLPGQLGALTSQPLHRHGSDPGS
row,Structure (SMILES),"hERG current change (%, negative = inhibition) at 10uM"
1,CCn1nc(C)c(Br)c1C(=O)Sc1ccccc1Cl,21.2%
2,COc1ccc(OCCCN2CCCC(C)C2)cc1 (stereo not shown),-32%
3,N#C/C(=C\c1ccc(N2CCOCC2)c([N+](=O)[O-])c1)c1nc2ccccc2[nH]1,-59.6%
4,COc1ccc(OCC(O)CN2CCc3ccccc3C2)cc1.Cl (stereo not shown),-33.1%
5,CCOC(=O)N1CCC(NC(=O)c2cccc3c2C(=O)N(c2ccc(OC)cc2)C3)CC1,-58.3%
6,Cc1sc2nc(CN3CCOCC3)[nH]c(=O)c2c1-c1ccccc1,2.19%
7,CCOC(=O)N1CCN(C(=O)/C=C/c2ccc(OC)cc2)CC1,-17.8%
8,COc1ccccc1NC(=O)COc1coc(CN2CCN(c3ccccc3)CC2)cc1=O,-60%
9,COC(=O)c1cc(NC(=O)CCc2c(C)nc3ncnn3c2C)cc(C(=O)OC)c1,-36.1%
10,CN1CCN(Cc2cc(=O)oc3ccc(Cl)cc23)CC1,-16.7%
11,Cc1ccc(Nc2ccc(C(N)=O)cc2[N+](=O)[O-])cc1C,8.9%
12,c1ccc2c(N3CCCCC3)nc(N3CCOCC3)nc2c1,-33.7%
13,CCCCN(C)C(=S)Nc1ccc2nc3n(c(=O)c2c1)CCCCC3,-81.2%
14,CCCNC(=O)c1ccc(S(=O)(=O)c2ccc(OC)cc2)c([N+](=O)[O-])c1,-31.2%
15,COc1cc2ccccc2cc1C(=O)Nc1cccnc1,-9.84%
16,O=C(c1ccco1)N1CCN(c2ncnc3scc(-c4cccs4)c23)CC1,-63.9%
17,COc1cccc(C(=O)NNC(=O)C2CCCO2)c1 (stereo not shown),15.3%
18,Cc1ccc(Cn2c(=O)n(Cc3ccco3)c(=O)c3ccccc32)cc1,16.3%
19,CCOc1ccc(NC(=O)CSc2nc(=O)n(Cc3cccnc3)c3c2CCC3)cc1,-8.74%
20,Nc1nc2n(n1)C(c1cccs1)CC(c1ccc(F)cc1)N2 (stereo not shown),-33.9%
21,COc1cc(C(=O)O/N=C(\N)Cc2ccc([N+](=O)[O-])cc2)cc(OC)c1OC,-68.9%
22,Cc1ccccc1NC(=O)NC1CCS(=O)(=O)C1 (stereo not shown),16.6%
23,O=C(c1ccc2nc[nH]c2c1)N1CCN(c2ncc(C(F)(F)F)cc2Cl)CC1,-53.6%
24,CCOc1ccc(S(=O)(=O)N2CCC(C(=O)NCc3ccccc3CN3CCCC3)CC2)cc1,-64.3%
25,CCCCCc1nc2c(c(=O)c3ccccc3n2C)c(=O)n1C1CCCCCC1,1.32%
26,O=C(CN(C(=O)CCC(=O)Nc1ccccn1)c1cccc(F)c1)NCc1ccc(F)cc1,-4.26%

row,Structure (SMILES),"hERG current change (%, negative = inhibition) at 10uM"
1,COc1ccc(Cl)cc1S(=O)(=O)N1CCN=C1Cc1ccccc1,-18.9%
2,CC(C)CN(C(=O)CCC(=O)OCc1ccc(Cl)cc1Cl)c1c(N)n(CC(C)C)c(=O)[nH]c1=O,-47.3%
3,O=C(CSc1cc(Cl)ccc1Cl)Nc1ccc(N2CCOCC2)cc1,-58.3%
4,COc1cccc(NC(=O)CN(C)C(=O)c2cc(C3CC3)nn2-c2ccccc2)c1,-23.1%
5,CC(=O)c1ccc(N2CCN(C(=O)CCS(=O)(=O)c3ccc(C)cc3)CC2)cc1,-41%
6,O=C(COC(=O)C1CCCN1C(=O)c1cccs1)Nc1ccc2c(c1)OCO2 (stereo not shown),-11.9%
7,Cc1onc(-c2ccccc2)c1CNC(=O)C1COc2ccccc2O1 (stereo not shown),-23%
8,CCOC(=O)N1CCN(CCC(=O)c2ccc(Br)cc2)CC1.Cl,-64.6%
9,Cn1c(=O)n(C)c2cc(NC(=O)CSc3ccccc3)ccc21,4.01%
10,CSc1ccc(CN2CCC(n3nccc3NC(=O)C3CCOC3)CC2)cc1 (stereo not shown),-67.8%
11,COc1ccc(C(=O)N(CCc2ccccc2)Cc2cccs2)c(OC)c1,-15.9%
12,CS(=O)(=O)Nc1ccc(C(=O)NCc2ccco2)cc1,0.221%
13,Cc1ccc(S(=O)(=O)Cn2nnnc2C(C(C)C)N2CCC(C(N)=O)CC2)cc1 (stereo not shown),19%
14,BrC(=C\c1ccccc1)/C=N/N1CCN(Cc2ccccc2)CC1,4.34%
15,CC(NC(=O)c1ccco1)C1CCCO1 (stereo not shown),-12.7%
16,O=C1CC(N2CCN(c3ccc(F)cc3)CC2)C(=O)N1c1ccc(F)cc1 (stereo not shown),1.07%
17,COc1cccc(NC(=O)Cc2csc(NC(=O)Nc3ccccc3OC)n2)c1,18.2%
18,COc1cccc(-c2nn(-c3ccccc3)cc2C(=O)O)c1,1.11%
19,c1cncc(CNc2ncnc3sccc23)c1,17.8%
20,CC(C)(C)c1ccc(COC(=O)CNC(=O)CNC(=O)Cc2ccccc2)cc1,-6.93%
21,O=C(CCl)NNc1nc(-c2ccccc2)c2cc(Cl)ccc2n1,1.46%
22,O=C1Nc2cc(C(=O)NCC3CCCO3)ccc2S/C1=C/c1ccccc1F (stereo not shown),-4.84%
23,Cc1ccc(SCCCCN2CCOCC2)cc1.Cl,-24.6%
24,CCC(C)(C)n1nnnc1C(c1cc2ccc(C)cc2[nH]c1=O)N(Cc1cccnc1)Cc1ccco1 (stereo not shown),-60.6%
25,COc1ccc2[nH]c(C(=O)NCc3ccccc3)c(C)c2c1.Cl,7.03%
26,COc1ccccc1N1CCN(C(=O)C(CC(C)C)NC(=O)C2CCCCC2)CC1 (stereo not shown),-16.6%
